The source of these data is PubChem BioAssay AID1376 (SRMLSC, 2008).

The campaign covered roughly 220,000 compounds. About 530 (0.24%) were called active. What follows is part of a selection rich in actives, with near analogues and random picks from the rest. Potency and affinity values are given separately. Values without a mark were called inactive. Cut-off read from the data, not from the text of the source: active = inhibition above about 13%; inconclusive = no clear call, values can overlap the other calls; inactive = below that.

Chain of Bifunctional protein GlmU (Mycobacterium tuberculosis (strain ATCC 25618 / H37Rv)) (P9WMN3 whole entry, looked up): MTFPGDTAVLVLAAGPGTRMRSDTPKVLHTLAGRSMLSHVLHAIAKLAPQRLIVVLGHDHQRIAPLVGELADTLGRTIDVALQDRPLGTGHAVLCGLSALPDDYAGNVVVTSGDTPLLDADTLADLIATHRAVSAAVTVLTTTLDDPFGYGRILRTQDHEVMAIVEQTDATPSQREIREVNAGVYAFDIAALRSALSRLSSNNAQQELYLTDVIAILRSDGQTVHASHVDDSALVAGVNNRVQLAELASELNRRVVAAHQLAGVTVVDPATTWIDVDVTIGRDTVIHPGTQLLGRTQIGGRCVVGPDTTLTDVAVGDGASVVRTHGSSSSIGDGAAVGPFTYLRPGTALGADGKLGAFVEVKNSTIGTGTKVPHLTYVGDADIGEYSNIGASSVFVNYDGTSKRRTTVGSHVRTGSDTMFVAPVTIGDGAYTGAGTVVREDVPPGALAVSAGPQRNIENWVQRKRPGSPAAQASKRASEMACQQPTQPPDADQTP

This assay has as its target Bifunctional protein GlmU (Mycobacterium tuberculosis (strain ATCC 25618 / H37Rv)) (UniProt P9WMN3). Kind of assay: inhibition of mycobacterial GlmU enzyme – biochemical, glucosamine-1-phosphate acetyltransferase (AID 1376).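 Note: 0% = complete reaction with vehicle and 100% = reaction without substrate.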 The conditions noted are these: M. tuberculosis GlmU acetyltransferase enzyme assay; stronger effect = higher value;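 tested at 30 µM in the primary screen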.
The inhibition is the drop in the measured response relative to a control, in per cent. Turning to `CCC(Oc1ccccc1)C(=O)NCc1ccc(S(N)(=O)=O)cc1` (stereo unspecified), the inhibition was 1.79%.
The result for `COc1ccc(C2C(C(C)=O)=C(O)C(=O)N2c2cccnc2)cc1OC` (stereo unspecified) reads 1.89%; that for `CN1CCN(c2nc3ccccc3c(=O)n2-c2ccccc2)CC1`, 2.07%; that for `CC1(C)OC(=O)C(=Cc2ccc(-c3ccc(Cl)c(C(=O)O)c3)o2)C(=O)O1`, 6.43%.
As for `O=c1sc(Nc2ccccc2)nc2ccccc12`, the figure is 4.04%; as for `COC(=O)c1n[nH]nc1-c1ccccc1`, 2.77%; as for `COc1ccc(-c2noc3c2-c2nc(-c4ccc(C)cc4)sc2CC3)cc1`, 6.62%.
Take `CN(C)c1ccc(-c2nc3ccccc3n2C)cc1`: the inhibition was 3.52%.
As for `CCCCC1(C)OC(=O)C(=Cc2ccc(-c3ccc(Cl)c(C(=O)O)c3)o2)C(=O)O1` (stereo unspecified), the figure is 0.45%; as for `COc1cc(C(=O)O/N=C(\N)c2ccccn2)cc(OC)c1OC`, 13.3% (active); as for `CC(=O)c1ccc(N2CCN(C(=S)Nc3cc(C)ccc3C)CC2)cc1`, -4.28%.
As for `CCN(CC)S(=O)(=O)c1ccc(OC)c(NC(=O)c2ccc([N+](=O)[O-])cc2)c1`, the figure is -2.82%.
The result for `CC1=Nc2ccccc2/C1=C/c1c(N)n2c(S(=O)(=O)C(C)C)nsc2nc1=O` reads 6.27%.
Turning to `CN(C)c1cc(Nc2cccc(O)c2)c([N+](=O)[O-])c2nonc12`, the inhibition is -3.39%.
As for `CC(C)Oc1ccc(C(=O)Nc2ccc(N3CCCC3)cc2)cc1`, the figure is 2.23%; as for `O=C(NC1CC1)C1=C[C@@H](c2ccc(C(F)(F)F)cc2)C[C@@H](OCCCCO)O1`, 0.57%.
Turning to `O=c1cc(CSc2nnc3ccccn23)c2c(ccc3ccccc32)o1`, the inhibition was 5.61%.
As for `COc1ccc(C)cc1NC(=O)NC(C)c1ccncc1` (stereo unspecified), the figure is -4.98%.
The result for `COc1cc(C(Nc2ccc(S(=O)(=O)NCC3CCCO3)cc2)C(=O)NC(C)(C)C)cc(OC)c1OC` (stereo unspecified) reads 13.6% (active); that for `COc1cc(/C=N/NC(=O)c2cccc([N+](=O)[O-])c2)ccc1OCc1ccccc1`, 1.61%.
As for `Oc1ccc(Cl)cc1/C=N/c1nccs1`, the figure is 5.12%; as for `Cc1cc(C)c2c(=O)n(CC(=O)Nc3cccc(Cl)c3C)sc2n1`, 3.9%; as for `COc1cc(OC)c(OC)cc1CN1CCC(O)CC1`, 0.1%.
In the case of `O=C(N/N=C/C=C/c1ccc(Br)cc1)C(O)c1ccccc1` (stereo unspecified), the inhibition was -4.11%.
As for `CCCCNC(=O)CNC(=S)N(CCCN1CCOCC1)Cc1cccs1`, the figure is 3.25%; as for `Cc1sc2nc(SCc3nnc(-c4cccs4)o3)n(C3CCCC3)c(=O)c2c1C`, -5.93%.
Regarding `C#CC[N+]1(CC#Cc2ccccc2)CCOCC1`, the inhibition was -6.07%.
Consider `CCSC1=N/C(=C\c2ccc(-c3ccccc3[N+](=O)[O-])o2)C(=O)S1`, for which the inhibition is 6.21%.
As for `COc1ccc(C2CC(c3ccc(F)cc3)Nc3nc(N)nn32)cc1` (stereo unspecified), the figure is 20% (active).
As for `O=C1NC(=Nc2ccc(O)cc2)S/C1=C\C=C\c1ccco1`, the figure is 3.62%.
The result for `CCOC(=O)C1CCN(c2nc(C)cc(C)c2C#N)CC1` reads -1.41%.
Consider `CS(=O)(=O)N1CCC(C(=O)N2CCN(Cc3ccccc3)CC2)CC1`, for which the inhibition is 0.44%.
As for `CCn1cnc2c1c(=O)n(CC(=O)Nc1ccc3c(c1)OC(F)(F)O3)c(=O)n2Cc1ccccc1`, the inhibition is -4.42%.
As for `CCCSC1=N/C(=C\c2ccc([N+](=O)[O-])o2)C(=O)S1`, the figure is 21.6% (active).
`CCN(CC)C(=S)SC1=CCS(=O)(=O)C1`: the inhibition is -2.51%.
The result for `COc1ccc(NC(=O)CNc2cccc(C#N)c2)cc1Cl` reads 0.65%.
On to `Cc1ccc(CN2C(=O)N/C(=C\c3cccn3-c3cccc(C(=O)O)c3)C2=O)cc1`, for which the inhibition is 7.01%.
As for `COc1cccc(C2=NN(C(=O)c3ccco3)C(O)(C(F)(F)F)C2)c1` (stereo unspecified), the figure is 3.28%; as for `CC(=O)c1ccc(NC(=S)NC(=O)c2c(Cl)c(C)nn2C)cc1`, 5.85%; as for `Cc1ccc(-n2ncc3c(=O)n(-c4ccc(C)c(C)c4)c(C)nc32)cc1`, 48.2% (active).
As for `Cn1cccc1CC(=O)N/N=C/c1cccc([N+](=O)[O-])c1`, the figure is -5.88%; as for `O=C(CSc1nnc(Cc2cccs2)n1-c1ccc(Cl)cc1)NCc1ccc2c(c1)OCO2`, 12.9% (active).
The result for `C/C(=N\NC(=O)NC1CCCCC1)C1CCCCC1` reads 5.48%.
As to `Cc1cc(C(=O)O)ccc1-c1ccc(/C=C2\NC(=O)N(Cc3ccc(F)cc3)C2=O)o1`, the inhibition was 13.9% (active).
As for `CC1CC(=O)c2c(cc3c(-c4c(O)cc(O)c5c(O)c6c(cc45)OC(C)CC6=O)c(O)cc(O)c3c2O)O1` (stereo unspecified), the figure is 18.9%; as for `CCSc1nc2ccccc2c(=O)n1C1CCOC(C)(C)C1` (stereo unspecified), 7.35%; as for `O=C(O)c1cc2nccc(-c3ccco3)n2n1`, 3.14%.
On to `Cc1cccc(OCc2nnc(SCc3cc(=O)n4cc(Br)ccc4n3)o2)c1`, for which the inhibition was 7.11%.
For the compound `Cc1ccc(NC(=O)CN2C(=O)S/C(=C\c3ccc(-c4cccc(C(=O)O)c4C)o3)C2=O)cc1C`, the inhibition is 15.4% (active).
As for `COc1cc(N(C(=O)Cc2cccs2)C(C(=O)NC2CCCCC2)c2cccc(OC)c2OC)ccc1-n1cnnn1` (stereo unspecified), the figure is -6.93%; as for `CSCC[C@H](NC(=O)OC(C)(C)C)C(=O)N/N=C/c1ccc2nccnc2c1`, -6.4%; as for `CCCC1=NN2C(=N)/C(=C\c3ccc(SCc4ccco4)o3)C(=O)N=C2S1`, 30.6%.
As for `CCOC(=O)C1=C(C)N=C2SC(C)C(=O)N2C1c1ccc(OCC)c(OCC)c1` (stereo unspecified), the figure is 14.7% (active).
The result for `COc1ccc(NC(=O)C2=C(C)Nc3nc(CCCO)nn3C2c2ccc(OC)c(OC)c2)cc1` (stereo unspecified) reads 6.23%.
`O=C(O)/C=C/c1ccc(O)c(O)c1`: the inhibition is 5.24%.
As for `COCc1cc(C)nc(SCC(=O)Nc2cccc3cccnc23)c1C#N`, the figure is 15.1% (active); as for `Cc1occc1C(=O)N/N=C/c1cnn(C)c1C`, 0.23%.
As for `O=[N+]([O-])c1ccc(N2CCNCC2)cc1Sc1nc2ccccc2[nH]1`, the figure is -3.78%; as for `COc1cc(-c2cn[nH]c2N)cc(OC)c1OC`, 6.07%; as for `O=C(NNS(=O)(=O)c1ccc(Cl)cc1)c1sccc1-n1cccc1`, -3.47%.
As for `Cc1ccc(/C(O)=C2\C(=O)C(=O)N(CC(C)O)C2c2ccccn2)cc1` (stereo unspecified), the figure is -0.84%.
